Laboratory results taken from PubChem BioAssay (Tox21).
“And” between values parts separate entries of the source, which are not always exact repeats. Identical values can stand only once. Records with an inconclusive call do not appear. Entries that show only a call come without a potency. More than one record can exist for a structure, and the calls need not agree. The source made the active and inactive calls. Unless noted, calls follow the shape of the dose curve; as a rule, active = well fitted curve in the direction sought with a large enough effect in the repeat runs; inconclusive = weak or mixed curves; inactive = no such curve, though single readings can be large; an effect the other way counts as inactive or inconclusive.

Experiments:
[1] = molecular target: Aryl hydrocarbon receptor (Homo sapiens) (UniProt P35869); assay: qHTS assay to identify small molecule that activate the aryl hydrocarbon receptor (AhR) signaling pathway (AID 743085); also: nearly all actives have a fitted effect of over 15% in size; also: potency is read from the fitted curve at half-maximal effect;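 as to activation: HG2L7.5c1 human HepG2 liver cells with stably integrated DRE-driven firefly reporter; series mostly up to about 70 µM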
Method in brief: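 24 h compound exposure, 37C, HepG2-derived HG2L7.5c1 cells with DRE-responsive luciferase. Readouts: fluorescence viability, then luminescence at room temperature after 30 min.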

[2] = qHTS assay to identify small molecule that activate the aryl hydrocarbon receptor (AhR) signaling pathway - cell viability counter screen (AID 743086); also: nearly all actives have a fitted effect of over 45% in size; also: potency is read from the fitted curve at half-maximal effect
Method in brief: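 HepG2-AhR-luc (HG2L7.5c1) cells, 4000/well, were preincubated 5 h at 37C, exposed to compound in qHTS format for 24 hr at 37C, then given CellTiter-Fluor for 30 min; viability was read as fluorescence in the reporter wells.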

[3] = molecular target: Peroxisome proliferator-activated receptor gamma (Homo sapiens) (UniProt P37231); assay: qHTS assay to identify small molecule agonists of the peroxisome proliferator-activated receptor gamma (PPARg) signaling pathway (AID 743094; active = well fitted activation curve with a large enough effect in the signal ratio in the repeat runs, not every such curve was filed as active; the % refers to the signal ratio; also: potency is read from the fitted curve at half-maximal effect)
Method in brief: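 Compounds dissolved in DMSO were added to PPARg UAS-bla HEK293H cells for 17 h at 37C, and reporter expression was quantified by fluorescence intensity after 1 h with LiveBLAzer B/G FRET substrate.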

[4] = qHTS assay to identify small molecule antagonists of the peroxisome proliferator-activated receptor gamma (PPARg) signaling pathway - cell viability counter screen (AID 743194); details: Potency: co-treated with 50 nM rosiglitazone unless noted; also: nearly all actives have a fitted effect of over 55% in size; also: potency is read from the fitted curve at half-maximal effect
Method in brief: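 PPARg-UAS-bla HEK293H cells were plated, rested 5 h at 37 C, then treated with compounds plus rosiglitazone (50 nM final) for 17 h at 37 C; viability was then read by CellTiter-Glo luminescence after 30 min at room temperature.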

[5] = qHTS assay for small molecule agonists of the antioxidant response element (ARE) signaling pathway (AID 743202; active = well fitted activation curve with a large enough effect in the signal ratio in the repeat runs, not every such curve was filed as active; the % refers to the signal ratio; also: potency is read from the fitted curve at half-maximal effect)
Method in brief: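 Read-out: LiveBLAzer B/G FRET substrate fluorescence after 2 h at room temperature, following 16 h compound treatment at 37 C of HepG2 cells carrying an ARE-driven beta-lactamase reporter.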

[6] = qHTS assay for small molecule agonists of the antioxidant response element (ARE) signaling pathway - cell viability counter screen (AID 743203; calls by dose curve; also: nearly all actives have a fitted effect of over 55% in size; also: potency is read from the fitted curve at half-maximal effect)
Method in brief: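 Following 16 hrs of compound treatment at 37C, HepG2 cells with an ARE-controlled beta-lactamase gene were lysed with CellTiter-Glo. Luminescence was read after 30 min at room temperature.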

[7] = qHTS assay for small molecule activators of the heat shock response signaling pathway - cell viability counter screen (AID 743209); also: nearly all actives have a fitted effect of over 50% in size; also: potency is read from the fitted curve at half-maximal effect
Method in brief: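 Readout: CellTiter-Glo luminescence, 30 min at room temperature. System: HSE-bla HeLa cells, 1500/well, plated overnight. Treatment: compounds in DMSO, 5 h at 37 C.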

[8] = qHTS assay for small molecule activators of the heat shock response signaling pathway (AID 743210; active = well fitted activation curve with a large enough effect in the signal ratio in the repeat runs, with a control signal flat, not every such curve was filed as active; the % refers to the signal ratio; also: potency is read from the fitted curve at half-maximal effect; as to activation: series mostly up to about 63 µM)
Method in brief: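 HSE-bla HeLa cells (beta-lactamase reporter under heat shock response elements) were exposed to compounds for 5 h at 37 C, then loaded with LiveBLAzer B/G FRET substrate for 2.5 h at room temperature before fluorescence reading.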

[9] = qHTS assay to identify small molecule agonists of the peroxisome proliferator-activated receptor delta (PPARd) signaling pathway - cell viability counter screen (AID 743211); also: nearly all actives have a fitted effect of over 55% in size
Method in brief: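 Luminescent ATP viability assay (CellTiter-Glo, 30 min RT) in UAS-bla HEK293H cells carrying the PPAR delta reporter construct, 3000 cells/well, after a 17 h compound treatment at 37 C.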

[10] = molecular target: Peroxisome proliferator-activated receptor gamma (Homo sapiens) (UniProt P37231); assay: qHTS assay to identify small molecule antagonists of the peroxisome proliferator-activated receptor gamma (PPARg) signaling pathway (AID 743191; calls by dose curve; also: series mostly up to about 63 µM; nearly all actives have a fitted effect of over 30% in size)
Method in brief: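 GeneBLAzer PPARg UAS-bla HEK293H cells carrying a UAS-driven beta-lactamase reporter were plated at 3000 cells/well, preincubated 5 h at 37C, then given compound for 17 h at 37C; LiveBLAzer B/G FRET substrate was read after 1 h at room temperature.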

Aryl hydrocarbon receptor (Homo sapiens), sequence (P35869 whole entry, looked up): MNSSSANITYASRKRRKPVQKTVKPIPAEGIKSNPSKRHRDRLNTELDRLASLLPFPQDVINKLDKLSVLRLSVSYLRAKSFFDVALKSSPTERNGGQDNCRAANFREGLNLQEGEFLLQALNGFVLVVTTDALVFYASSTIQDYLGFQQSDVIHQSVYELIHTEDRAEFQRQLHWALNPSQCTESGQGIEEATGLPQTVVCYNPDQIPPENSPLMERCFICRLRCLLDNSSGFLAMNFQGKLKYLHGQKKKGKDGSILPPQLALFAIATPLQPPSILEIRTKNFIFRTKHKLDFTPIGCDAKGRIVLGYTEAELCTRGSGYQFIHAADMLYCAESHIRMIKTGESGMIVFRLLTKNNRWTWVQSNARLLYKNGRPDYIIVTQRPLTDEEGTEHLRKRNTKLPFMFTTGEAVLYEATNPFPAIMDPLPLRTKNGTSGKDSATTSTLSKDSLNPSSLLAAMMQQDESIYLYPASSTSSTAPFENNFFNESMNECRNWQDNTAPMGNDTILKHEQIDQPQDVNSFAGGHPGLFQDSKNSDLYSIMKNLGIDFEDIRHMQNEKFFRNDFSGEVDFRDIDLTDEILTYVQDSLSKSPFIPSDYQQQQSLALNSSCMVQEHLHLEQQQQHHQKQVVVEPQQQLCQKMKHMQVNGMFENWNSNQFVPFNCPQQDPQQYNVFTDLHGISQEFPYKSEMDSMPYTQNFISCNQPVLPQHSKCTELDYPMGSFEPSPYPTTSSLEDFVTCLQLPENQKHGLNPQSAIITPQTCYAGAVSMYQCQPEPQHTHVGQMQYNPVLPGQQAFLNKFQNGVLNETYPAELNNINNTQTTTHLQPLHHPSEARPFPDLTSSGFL
Peroxisome proliferator-activated receptor gamma (Homo sapiens), sequence (P37231 whole entry, looked up): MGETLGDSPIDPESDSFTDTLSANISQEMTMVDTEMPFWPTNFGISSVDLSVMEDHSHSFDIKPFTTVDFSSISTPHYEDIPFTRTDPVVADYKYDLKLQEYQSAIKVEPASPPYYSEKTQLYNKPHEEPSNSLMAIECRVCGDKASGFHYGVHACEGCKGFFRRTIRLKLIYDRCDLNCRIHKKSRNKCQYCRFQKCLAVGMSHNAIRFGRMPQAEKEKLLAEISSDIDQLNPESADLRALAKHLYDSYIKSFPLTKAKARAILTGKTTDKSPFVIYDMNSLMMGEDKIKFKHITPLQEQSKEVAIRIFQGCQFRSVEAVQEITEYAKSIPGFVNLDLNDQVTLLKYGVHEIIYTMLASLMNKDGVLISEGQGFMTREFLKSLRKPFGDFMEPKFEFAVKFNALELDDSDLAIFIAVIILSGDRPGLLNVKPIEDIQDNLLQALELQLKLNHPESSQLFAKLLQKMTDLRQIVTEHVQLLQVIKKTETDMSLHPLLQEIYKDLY

Row | SMILES | Potency [1] | Potency [2] | Potency [3] | Potency [4] | Potency [5] | Potency [6] | Potency [7] | Potency [8] | Potency [9] | Potency [10]
1 | O=C(O)CC[N+](=O)[O-] | inactive | inactive | inactive | inactive | inactive | inactive | inactive | inactive |  | 
2 | OCC(O)CO | inactive | inactive | inactive | inactive | inactive | inactive | inactive | inactive | inactive | 
3 | NCc1cccnc1 | inactive | inactive | inactive | inactive |  | inactive | inactive | inactive | inactive | inactive
4 | C=CCc1ccc(OC)cc1 | inactive | inactive | inactive | inactive |  | inactive | inactive | inactive |  | 
5 | COP(=S)(OC)Oc1ccc([N+](=O)[O-])cc1 | inactive | inactive | inactive | inactive |  | inactive | inactive | inactive |  | 
6 | CCCCCCOC(=O)c1ccccc1C(=O)OCCCCCC | inactive | inactive | inactive | inactive | inactive | inactive | inactive | inactive |  | 
7 | Cc1ccc2c(c1N)C(=O)c1ccccc1C2=O | 3.03 µM (active) and 4.33 µM (active) | 27.3 µM (active) | inactive | inactive |  | inactive | inactive | inactive | inactive | 
8 | Clc1nc(Cl)nc(Cl)n1 | inactive | inactive | inactive | inactive |  | inactive | inactive | inactive | inactive | inactive
9 | CCCCC(CC)COC(=O)Cl (centres undefined) | inactive | inactive | inactive | inactive | inactive | inactive | inactive | inactive |  | 
10 | NC(=S)Nc1ccccc1 | inactive | inactive | inactive | inactive | inactive | inactive | inactive | inactive | inactive | inactive
11 | Cc1cccc(N)c1N | 11.8 µM (active) and 43.3 µM (active) | inactive | inactive | inactive |  | inactive | inactive | inactive | inactive | 
12 | C=CCN(CC=C)C(=O)C(Cl)Cl | inactive | inactive | inactive | inactive |  | inactive | inactive | inactive |  | inactive
13 | CC(O)CCO (centres undefined) | inactive | inactive | inactive | inactive |  | inactive | inactive | inactive |  | 
14 | O=[N+]([O-])c1cccc2ccccc12 | inactive | inactive | inactive | inactive | inactive | inactive | inactive | inactive |  | 
15 | CCN(CC)N=O | inactive | inactive | inactive | inactive |  | inactive | inactive | inactive |  | 
16 | CC(C)(C)c1ccccc1O | inactive | inactive | inactive | inactive |  | inactive | inactive | inactive | inactive | inactive
17 | Nc1ccc(Cl)c(Cl)c1 | 55.7 µM (active) and 61.1 µM (active) | inactive | inactive | inactive | inactive | inactive | inactive | inactive | inactive | 
18 | CCCCC(CC)COC(=O)c1ccc(C(=O)OCC(CC)CCCC)c(C(=O)OCC(CC)CCCC)c1 (centres undefined) | inactive | inactive | inactive | inactive |  | inactive | inactive | inactive | inactive | 
19 | CCOP(=S)(OCC)O/N=C(\C#N)c1ccccc1 | 10.6 µM (active) and 21.7 µM (active) | inactive | inactive | inactive | inactive | inactive | inactive | inactive |  | inactive
20 | O=C(Nc1ccc(Br)cc1)c1cc(Br)cc(Br)c1O | 5.31 µM (active) and 3.42 µM (active) and 3.06 µM (active) | inactive | inactive | 488 nM (active) and 245 nM (active) and 3.76 µM (active) |  | 34.2 µM (active) and 9.69 µM (active) and 13.3 µM (active) |  |  |  | 
21 | c1ccc(N=Nc2ccccc2)cc1 | inactive | inactive | inactive | inactive |  | inactive | inactive | inactive | inactive | inactive
22 | Cc1cc(Cl)ccc1OCCCC(=O)O | inactive | inactive | inactive | inactive |  | inactive | inactive | inactive | inactive | inactive
23 | CCN(CC)C(=O)/C(Cl)=C(\C)OP(=O)(OC)OC | inactive | inactive | inactive | inactive |  | inactive | inactive | inactive | inactive | 
24 | c1nc[nH]n1 | inactive | inactive | inactive | inactive | inactive | inactive | inactive | inactive | inactive | inactive

Row | SMILES | Potency [1] | Potency [2] | Potency [3] | Potency [4] | Potency [5] | Potency [6] | Potency [7] | Potency [8] | Potency [9] | Potency [10]
25 | CCCCCCCCOC(=O)c1ccccc1C(=O)OCCCCCCCC | inactive | inactive | inactive and 54.8 µM (active) | inactive | inactive | inactive | inactive | inactive | inactive | inactive
26 | COc1ccc(C=O)cc1 | inactive | inactive | inactive | inactive | inactive | inactive | inactive | inactive | inactive | 
27 | Nn1cnnc1 | inactive | inactive | inactive | inactive |  | inactive | inactive | inactive |  | inactive
28 | CCN(N=O)C(N)=O | inactive | inactive | inactive | inactive |  | inactive | inactive | inactive | inactive | 
29 | C[C@]12CCC(=O)C(O)=C1CC[C@@H]1[C@@H]2CC[C@]2(C)C(=O)CC[C@@H]12 | inactive | inactive | inactive | inactive |  | inactive | inactive | inactive |  | inactive
30 | Cc1c(COC(=O)[C@@H]2[C@H](/C=C(\Cl)C(F)(F)F)C2(C)C)cccc1-c1ccccc1 | inactive | inactive | inactive | inactive |  | inactive | inactive | inactive | inactive | 
31 | CCCCN(CC)c1c([N+](=O)[O-])cc(C(F)(F)F)cc1[N+](=O)[O-] | inactive | inactive | inactive | inactive | inactive | inactive | inactive | inactive |  | inactive
32 | CCCCCCCCCCCOC(=O)c1ccccc1C(=O)OCCCCCCCCCCC | inactive | inactive | inactive | inactive | inactive | inactive | inactive |  |  | 
33 | CC(C)NC(C)C | inactive | inactive | inactive | inactive | inactive | inactive | inactive |  |  | 
34 | CCCCNC(=O)n1c(NC(=O)OC)nc2ccccc21 | 34.2 µM (active) and inactive | inactive | inactive | inactive | inactive | inactive | inactive | inactive |  | 
35 | CCC(C)c1cc([N+](=O)[O-])cc([N+](=O)[O-])c1O (centres undefined) | inactive | inactive and 13.7 µM (active) | inactive | inactive | inactive and 611 nM (active) | inactive and 969 nM (active) | inactive | inactive | inactive | inactive
36 | CCC(=O)O[C@H]1CC[C@H]2[C@@H]3CCC4=CC(=O)CC[C@]4(C)[C@H]3CC[C@]12C | inactive | inactive | inactive | 49 µM [setting not given] (active) and inactive |  | 68.6 µM (active) and inactive | 54.9 µM (active) and inactive | inactive |  | 
37 | COP(=S)(OC)Oc1cc(Cl)c(Cl)cc1Cl | inactive and 30.4 µM (active) | inactive | inactive | inactive | inactive | inactive | inactive | inactive | inactive | 
38 | C=C(C)C(=O)OCC1CO1 (centres undefined) | inactive | inactive | inactive | inactive |  | inactive | inactive | inactive |  | 
39 | C#C[C@]1(O)CC[C@H]2[C@@H]3CCC4=CC(=O)CC[C@]4(C)[C@H]3CC[C@@]21C | inactive | inactive |  | inactive | inactive | inactive | inactive | inactive |  | 
40 | CC(C)=CC1C(C(=O)OCc2coc(Cc3ccccc3)c2)C1(C)C (centres undefined) | inactive | inactive |  | inactive | 54.5 µM (active) and 30.6 µM (active) | inactive | inactive |  |  | 
41 | C=C(C)[C@H]1Cc2c(ccc3c2O[C@@H]2COc4cc(OC)c(OC)cc4[C@@H]2C3=O)O1 | inactive | inactive and 39.1 µM (active) and 21.7 µM (active) | inactive | inactive |  | 15.6 µM (active) and 3.86 µM (active) and 3.76 µM (active) | inactive | inactive | inactive | 
42 | O=P(O)(O)CCCl | inactive | inactive |  | inactive | inactive | inactive | inactive | inactive |  | inactive
43 | CCOC(=S)S | inactive | inactive |  | inactive |  | inactive | 17.4 µM (active) | 2.24 µM (active) |  | 
44 | Cc1ccccc1[N+](=O)[O-] | inactive | inactive |  | inactive | inactive | inactive | inactive |  | inactive | 
45 | O=C(O)C(F)(F)C(F)(F)C(F)(F)C(F)(F)C(F)(F)C(F)(F)C(F)(F)F | inactive | inactive |  | inactive | 27.3 µM (active) and 21.6 µM (active) | inactive | inactive |  | inactive | 
46 | COP(=O)(OC)OC | inactive | inactive |  | inactive | inactive | inactive | inactive | inactive |  | inactive
47 | Nc1ccncc1 | inactive | inactive |  | inactive |  | inactive | inactive |  |  | 
